D2 PAM-1 = human D2 receptor positive allosteric modulation; DiscoveRx D2 beta-arrestin cells, luminescence, 90 min; 100% = 57 uM dopamine signal; 360,000 tested, 0.23% active; potentiation, % (test concentration not listed); in the data active = potentiation above about 50%; inconclusive = mostly about 30% to 49%
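PathHunter D2 cells, attached overnight at 37 deg C, received compound in DMSO plus dopamine at EC20 (50 nM final) for 90 min at 37 deg C. Beta-arrestin recruitment was read as luminescence after 1 h with detection reagent at ambient temperature.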
D2 ag-1 = activates the human D2 dopamine receptor. P14416. DiscoveRx PathHunter D2 beta-arrestin, luminescence, 90 min; 100% = 57 uM dopamine signal. activation, % (test concentration not listed). 360,000 tested, 0.084% active. AID 624465; in the data active = activation above about 40%; inconclusive = between about 15% and that limit
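Agonist mode: compounds alone added to overnight-plated D2 PathHunter cells for 90 min at 37 C, with 57 uM final dopamine (EC100) defining full response. Beta-arrestin recruitment detected by chemiluminescent reagent, read after 1 h at ambient temperature.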
D2 antag = D2 dopamine receptor (human) antagonism | 340,000 tested, 2% active | HEK293 TREx D2 cells, calcium flux, dopamine EC80 | P14416 | inhibition, % at 10 µM; in the data active = inhibition above about 30%; inactive = below that, where a call was filed
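HEK293 T-REx D2 cells, tet-induced, calcium dye no-wash. Cpd pintool add, 180 s kinetic, then EC80 DA, 180 s kinetic. Ca flux read.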
D2 ag-2 = activates the human D2 dopamine receptor; P14416; HEK293 T-REx D2 cells, calcium flux agonist mode; activation, % at 2 µM; 340,000 tested, 0.53% active;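 active = activation over 3 SD above normal in the single-dose calcium agonist read, cut at about 30% in these data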
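HEK293 Trex D2 cells, tetracycline-induced, o/n 30 C 5% CO2; no-wash Ca dye, RT 30–90 min; 10-cycle baseline, 23 nl cpd added, kinetic Ca read 180 s; agonist hits = positive Ca response.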
D2 PAM-2 = positively modulates the human D2 dopamine receptor allosterically | P14416 | HEK293 T-REx D2, calcium flux, EC20 dopamine potentiation | potentiation, % at 10 µM | 340,000 tested, 0.34% active | AID 485347;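 active = potentiation over 3 SD above the plate norm, cut at about 30% in these data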
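Potentiation of an EC20 dopamine calcium response measured kinetically over 180 s, after a preceding 180 s compound-only read flagging agonists. Cells: inducible Hek293 Trex D2 line, 4000/well, cultured overnight at 30 C before dye loading.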
D3 ag = activates human D3 dopamine receptor beta-arrestin recruitment; 2,300 tested, 4% active; AID 720506; Potency, µM (highest dose often 76.9 µM), usual class: activators; shares compounds with D2 ag-2; DiscoveRx D3 beta-arrestin cells, luminescence, 90 min; also: nearly all actives have a fitted effect of over 70% in size
Target sequence (P35462 whole entry, looked up): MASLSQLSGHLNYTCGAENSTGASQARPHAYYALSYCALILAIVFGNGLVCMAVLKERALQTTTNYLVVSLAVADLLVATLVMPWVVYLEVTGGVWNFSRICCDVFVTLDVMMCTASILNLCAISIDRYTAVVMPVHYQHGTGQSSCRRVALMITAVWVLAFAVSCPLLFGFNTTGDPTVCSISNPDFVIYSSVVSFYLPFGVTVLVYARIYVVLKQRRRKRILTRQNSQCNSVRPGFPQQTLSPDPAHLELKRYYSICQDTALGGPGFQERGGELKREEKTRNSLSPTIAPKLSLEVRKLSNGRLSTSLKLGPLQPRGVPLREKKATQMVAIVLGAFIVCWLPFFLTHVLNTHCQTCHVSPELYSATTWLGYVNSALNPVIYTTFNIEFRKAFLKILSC
D2 ag-3 = activates human D2 dopamine receptor in D3 counterscreen | shares compounds with D2 ag-2 | DiscoveRx PathHunter D2 beta-arrestin, luminescence, 90 min; response scale: percent relative to full dopamine signal | Potency, µM (top dose mostly 76.9 µM), hits mostly activators | 2,300 tested, 5.9% active | AID 720507; also: nearly all actives have a fitted effect of over 70% in size
Hits are given with their value; - = inactive; ? = inconclusive; . = not tested or not shown; ! = repeats disagree. In the library only some 2.4% were active in any assay of this set; here they are far more common. Unless noted, calls follow the shape of the dose curve; as a rule, active = well fitted activation curve with a large enough effect; inconclusive = small, poorly fitted or top-dose-only effect; inactive = flat fitted curve, though single readings scatter.

SMILES	D2 PAM-1	D2 ag-1	D2 antag	D2 ag-2	D2 PAM-2	D3 ag	D2 ag-3
CC1(C)C(C=C(Cl)Cl)C1C(=O)N1CCN(Cc2ccccc2)CC1 (stereo not given)	?	?	78.0	70.1	-	?	17.8µM
COC(=O)Nc1ncc(CN2CCC(c3ccccc3)CC2)s1	-	-	98	85	-	-	-
COc1ccc(OC)c(NC(=O)CSc2nnc3ccc4ccccc4n23)c1	.	.	.	-	-	.	.
CCOC(=O)CN1C(=O)C(Sc2n[nH]c(-c3cccc(C)c3)n2)CCc2ccccc21 (stereo not given)	-	-	-	-	-	.	.
O=C(NCCN1CCN(c2ccccc2)CC1)Nc1cccc(Cl)c1	-	?	72.5	74.6	-	?	-
S=C(Nc1ccccc1)N1CCN(c2ccccn2)CC1	-	-	-	44.7	-	-	-
CCOc1ccc(Nc2oc(-c3ccc(COc4ccc(OC)cc4)o3)nc2C#N)cc1	.	.	.	-	-	.	.
Cc1cccc(N2CCN(CCNC(=O)Nc3ccc(Cl)cc3)CC2)c1C	.	.	.	.	-	.	.
O=C(Nc1nccs1)c1cccnc1	-	-	-	-	-	-	-
Cc1nc2ccccc2n1/N=C/c1ccc([N+](=O)[O-])s1	-	-	-	-	-	.	.
CCCN(CC(=O)Nc1ccccc1C)C(=O)c1ccc2c(c1)OCO2	-	-	-	-	-	-	-
O=C(NCCCc1nc2ccccc2n1Cc1ccc(Cl)cc1Cl)c1ccco1	.	.	.	-	-	.	.
Cc1oc(-c2cccc(Cl)c2)nc1CN1CCC(C(=O)NCCCN2CC(C)CC(C)C2)CC1 (stereo not given)	-	-	-	35	-	-	-
Nc1ccc(C(=O)O)cc1[N+](=O)[O-]	-	-	-	-	-	.	.
COc1cccc(OC)c1OCC(O)CN1CCN(c2ccccc2F)CC1 (stereo not given)	-	?	85.7	78.1	-	?	?
CN(C)S(=O)(=O)c1ccc(Cl)c(NC(=O)CN2CCc3ccccc3C2)c1	-	64.0	87.3	60.9	-	10µM	14.1µM
CCOC(=O)C(=O)Nc1ccc(S(=O)(=O)Nc2nccc(C)n2)cc1	-	-	.	.	.	.	.
Fc1ccc(NC(=S)N2CCCC(c3ccccc3)=N2)cc1	-	-	-	-	-	-	-
Cc1nn2c(C)c(C(=O)NCc3ccc(OC(C)C)cc3)cnc2c1-c1ccc(F)cc1	.	.	.	.	-	.	.
O=S(=O)(NCc1ccc(F)cc1)c1cc(Br)ccc1Br	-	-	-	-	-	-	-
COc1cc(C2NC(=O)NC(C)=C2C(=O)OCc2ccc(C)cc2)cc(OC)c1OC (stereo not given)	-	-	35	-	-	-	-
Cc1c(Cl)cccc1NC(=O)C(=O)NCCc1csc(-c2ccc(C(F)(F)F)cc2)n1	.	.	.	-	-	.	.
CCOC(=O)Cc1csc(NC(=O)CN2CCN(CC)CC2)n1	-	-	-	-	-	.	.
O=C(Nc1ccc(NC(=O)c2ccc([N+](=O)[O-])cc2[N+](=O)[O-])cc1)c1ccco1	?	-	-	47	-	?	-
Cc1ccc(CSCCC(=O)N2CCN(c3ccc(F)cc3)CC2)cc1	.	.	.	-	-	.	.
SMILES	D2 PAM-1	D2 ag-1	D2 antag	D2 ag-2	D2 PAM-2	D3 ag	D2 ag-3
CC1=Nc2ccccc2/C1=C/c1nc(-c2ccc(C)s2)oc1O	-	-	.	.	.	.	.
CCCSCCCNC(=O)Cn1nc(CC)n2c(cc3c(OC)cccc32)c1=O	-	-	-	40	-	-	-
COc1cc(C(=O)OCc2ccccc2C#N)ccc1OCC(=O)N1CCOCC1	-	-	-	-	-	.	.
Cc1ccc(NC(=O)CCCN2C(=O)COc3ccc(C)cc32)c(C)c1	.	.	.	-	-	.	.
COC(=O)c1[nH]c2cccc(OC)c2c1NC(=O)CCN1CCN(c2ccccc2OC)CC1	-	-	83.3	53.1	-	-	-
Cc1ccccc1C(=O)N(Cc1ccc(N(C)C)cc1)Cc1ccco1	.	.	.	-	-	.	.
O=C(CN1CCN(c2ccccc2)CC1)Nc1ccc(OCc2ccccc2)cc1	-	-	55	44	-	?	-
CC(COc1ccccc1)N(CCCl)Cc1ccccc1 (stereo not given)	-	-	61	90	-	-	-
COc1ccccc1CN1CCN(C(=O)c2ccco2)CC1	53	67	85	80	-	?	10µM
CSc1ccc(C(=S)N2CCN(CCO)CC2)cc1	-	-	-	-	-	.	.
CCOC(=O)Cn1c(=O)n(CC2CCCO2)c2nc(-c3cc(OC)ccc3OC)nc(C(N)=O)c21 (stereo not given)	.	.	.	-	.	.	.
COc1ccc(Nc2cc(C(=O)NCc3ccccc3)c3ccccc3n2)cc1OC	.	.	.	-	.	.	.
COc1ccc([N+](=O)[O-])cc1C(=O)C(=O)c1ccccc1	-	-	-	-	-	.	.
O=C(c1ccco1)N1CCN(Cc2cccnc2)CC1	-	?	31.2	70.0	-	?	?
CCOc1ccc(-n2c(SCC(=O)N3CCC(C)CC3)nc3c([nH]c4ccccc43)c2=O)cc1	.	.	.	.	-	.	.
O=C(NCCN1CCN(c2ccccc2)CC1)c1cccn2c(=O)c3cc(Cl)ccc3nc12	-	-	-	-	-	.	.
O=C(CCc1nnc2n(Cc3ccccc3Cl)c(=O)c3ccccc3n12)NCCCN1CCOCC1	-	-	-	-	-	.	.
COc1ccc(OC)c(S(=O)(=O)NCc2cn3ccsc3n2)c1	-	-	-	-	-	-	-
CCC(C)NC(=O)CCC(=O)N1Cc2ccccc2Oc2ncccc21 (stereo not given)	.	.	.	-	-	.	.
O=C(c1cc2ccccc2oc1=O)N1CCN(Cc2ccc3c(c2)OCO3)CC1	-	-	-	-	-	.	.
COc1ccc(C(=O)/C=C/c2cc(OC)c(O)c(OC)c2)c(F)c1	-	-	33	-	-	-	-
O=C(CCC(=O)N1CCOc2ccc(Cl)cc21)NCCCN1CCOCC1	-	-	-	-	-	.	.
CCOC(=O)N1CCN(CC(=O)Nc2ccc(Oc3ccccc3)cc2)CC1	-	44	43	56	-	?	?
COCCCn1c(=O)c2sccc2n(Cc2cccc(F)c2)c1=O	-	-	-	-	-	.	.
O=C(c1ccccc1)N1CCCCCC1	-	-	-	-	-	.	.
COc1cccc(CN2CCN(Cc3cc(OC)c(OC)c(OC)c3)CC2)c1OC	-	-	-	-	-	-	-

Compound activity as filed in PubChem BioAssay.
